# In all, about 360,000 compounds went through this assay and about 17,000 (4.7%) were called active. About 5% were inconclusive and are not listed. For the sample, actives were picked, then their nearest neighbours and some compounds at random. A number with no mark means an inactive call. Cut-off read from the data, not from the text of the source: active = activity change below about -50%; inconclusive = mostly about -30% to -49%; inactive = weaker than that.
# Assay: qHTS for Inhibitors of Inflammasome Signaling: IL-1-beta AlphaLISA Primary Screen
# Details: THP-1 LPS/ATP IL-1B secretion, 16 h; at 57.5 µM, stronger effect = lower value
# Outline: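 Secreted IL-1B measured by AlphaLISA bead assay after 16 h compound exposure of THP-1 cells; compounds (final up to 57.5 uM) added 1 h before LPS (250 ng/mL) and ATP (1.25 mM) stimulation; lower signal means less secretion.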
# % is set by controls: 0 for no effect and ±100 for the full control effect.
row,Compound,activity change
1,CC1(C(=O)Nc2ccc3c(c2)OCCO3)CCN1C(=O)Cc1cc(F)ccc1F (centres undefined),-2.62%
2,Cc1ccc(C(NC(=O)C2CCN(CCOc3ccc(Cl)cc3Cl)CC2)c2ccccn2)cc1 (centres undefined),-68.4% (active)
3,Cc1ccc(S(=O)(=O)N2CCN(C(=O)c3ccc(-n4cncn4)c([N+](=O)[O-])c3)CC2)cc1,-5.16%
4,CC(=O)Nc1cccc(Nc2ccc(C#N)cc2)c1,-18.3%
5,CC1(C(=O)NCc2ccc3c(c2)OCO3)CCN1CCc1ccccc1 (centres undefined),10.6%
6,COC(=O)c1ccc(NC(=O)C23CC4CC(C2)CC(n2cnc(Cl)n2)(C4)C3)cc1,54.6%
7,COc1ccc(NC(=O)CN(C)C(=O)c2cc(C)oc2C)cc1,24%
8,COCCCNC(=O)Cc1ccc(-n2c(C)nc3cccnc32)cc1,22.7%
9,CCCNC(=O)C1(C)CCCN(C(=O)c2oc3ccccc3c2C)C1 (centres undefined),35.7%
10,CCc1cc2c(NC(Cc3ccccc3)C(=O)O)ncnc2s1 (centres undefined),0%
11,COC(=O)[C@]12CCCCC=C1N(CCC1=CCCCC1)C(=O)[C@H](CC(=O)NCC1CCCCC1)C2,-28.6%
12,Cc1ccc(-n2c(SCC(=O)N3CCC(C(=O)O)CC3)nc3ccccc3c2=O)cc1C,6.5%
13,Cc1nnc(NC(=O)C(c2ccccc2)c2ccccc2)s1,-5.78%
14,COc1ccccc1/C=C/C=N/n1c(-c2ccc(Cl)cc2Cl)n[nH]c1=S,0%
15,CCc1nc2c(OCC(=O)C(C)(C)C)cccn2c1N(C)C(=O)c1ccccc1F,32.1%
16,CCC(C)NC(=O)c1ccc(NC(=O)CC2SC(N3CCCCC3)=NC2=O)cc1 (centres undefined),-15.8%
17,CC1CCCCC12NC(=O)N(CC(=O)OCC(=O)NCc1ccc(F)cc1)C2=O (centres undefined),28%
18,O=C(CN1C(=O)NC2(CCc3ccccc32)C1=O)NC1CCCCC1 (centres undefined),-10.5%
19,NS(=O)(=O)c1ccc(CCNC(=S)Nc2ccc(S(N)(=O)=O)cc2)cc1,-3.65%
20,c1cnc(N2CCN(c3ccc4ccccc4n3)CC2)nc1,-50.1% (active)
21,Nc1c(Cl)cc(-c2csc(N3CCCC3c3nc4cc(Cl)c(Cl)cc4n3CCOCCO)n2)cc1Cl (centres undefined),-4.36%

row,Compound,activity change
1,CCOC(=O)C1(C)CCCN(C(=O)c2ccc(N(C)C)cc2)C1 (centres undefined),9.68%
2,Cc1ccc(C(=O)Nc2nc(N)n(-c3ccccc3)n2)cc1,-8.07%
3,CC(CC(=O)O)C(=O)c1ccc(Cl)c([N+](=O)[O-])c1 (centres undefined),-17.6%
4,O=C(NCCc1ccc(Cl)cc1)c1cccc(N2CCCC2=O)c1,-5.88%
5,O=C1CCC/C=C\C[C@@H](CC(=O)N(CCO)Cc2ccccc2)C(=O)NCCO1,36.5%
6,COc1ccc2nc(C)cc(Nc3cccc(C(=O)O)c3)c2c1,10.8%
7,CCCc1nc2ccccc2n1C(C)C(=O)NC(C)(C)C (centres undefined),29%
8,COc1ccc(C(=O)CC(=O)c2ccc(C)cc2)c(O)c1,-20.9%
9,N#C/C(=C/c1ccc(-c2ccccc2[N+](=O)[O-])o1)C(=O)NCCN1CCCCC1,-54.1% (active)
10,C/C(=N\Nc1ncc(Cl)cc1Cl)c1ccc(S(=O)(=O)NCc2ccco2)cc1,-9.03%
11,COc1ccc(CSc2nnnn2-c2ccc(O)cc2)cc1F,-64.2% (active)
12,CC1(C(=O)NS(=O)(=O)c2ccc(Cl)cc2)CCN1C(=O)CC1CCCC1 (centres undefined),24.4%
13,COc1cccc(/C=C/c2ccc3ccccc3n2)c1OC(C)=O,-103% (active)
14,Cc1cccc(C)c1Cn1c(C)c(C(=O)NCc2cccc(Cl)c2)sc1=O,-13.4%
15,CC(=O)c1c(N2CCN(c3ccc(F)cc3)CC2)nc(=S)n(-c2ccccc2)c1C,-79.7% (active)
16,CN(C(=O)c1cccc(NC(=O)Cc2ccc(NC(=O)C3CCN(C(=O)C4CCCCC4)CC3)cc2)c1)C1CCC1,-1.34%
17,Cc1cc(C(=O)OCC(=O)N2c3ccccc3NC(=O)C2(C)C)c(C)n1-c1ccccc1,-78.6% (active)
18,Cc1cc(NC(=O)CCC(=O)N(c2cccc(F)c2)C(C(=O)NC2CCCC2)c2ccncc2)no1 (centres undefined),10.2%
19,O=c1oc2ccccc2cc1-c1csc(Nc2ccc(O)cc2)n1,-97.2% (active)
20,COC(=O)C[C@H]1C[C@@H]2c3cc(NC(=O)Nc4ccccc4)ccc3O[C@@H]2[C@@H](CO)O1,9.89%
21,CCCCCc1c(Cc2ccccc2)ncn1CCc1ccccc1OC,-55.8% (active)

row,Compound,activity change
1,Cn1nc(N)c2ncc(C(Cl)(Cl)Cl)nc21,-5.29%
2,COc1ccc(C2CC(c3cccs3)=NN2C(=O)COC(=O)c2cc3ccccc3cc2O)cc1OC (centres undefined),12.7%
3,COc1ccc(C(O)c2nc(-c3ccc4c(c3)OCO4)cs2)cc1 (centres undefined),-22.4%
4,CC(C)c1ccc(NC(=S)NNc2ccc(Cl)c(C(=O)O)c2)cc1,20.7%
5,Cc1cc(Nc2ccc(Br)cc2)nc2ccccc12,-5.96%
6,O=C(COC(=O)Cc1ccccc1F)NCCc1ccccc1,6.36%
7,O=C(CN1CCCCCC1)Nc1ccc(S(=O)(=O)N2CCCCC2)cc1,-59.2% (active)
8,O=C(CN1CCSCC1)N/N=C/c1ccc(F)cc1,-9.62%
9,Cc1cc(C)n2c(NCc3ccccc3)c(CC(C)C)nc2n1,19.1%
10,COc1ccc(NC(=O)COC(=O)C2COc3ccccc3O2)cc1 (centres undefined),8.76%
11,COC(=O)c1ccccc1N=Nc1c(C)[nH][nH]c1=O,1.34%
12,Cc1ccc2c(c1)C(c1ccccc1)N(C(=O)c1ccc(F)cc1)CC(=O)N2 (centres undefined),22.3%
13,O=C(CSc1nnnn1-c1ccccc1)NCc1ccco1,2.34%
14,NC(=O)Cc1ccc2sc(-c3ccccc3)nc2c1,-14.8%
15,COc1cccc(C(O)c2ncc(-c3ccc4ccccc4c3)[nH]2)c1 (centres undefined),18.2%
16,CCCCNC(=O)OC1CC2CC1[C@H]1CCCCN1C2=O (some centres undefined),12.3%
17,Cc1ccc(-c2nc(CSCC(=O)NC3CCN(Cc4ccccc4)CC3)c(C)o2)cc1,-64.8% (active)
18,COc1ccc(C2=NN(C(=O)CSc3nnnn3C)C(c3ccco3)C2)cc1 (centres undefined),-17.6%
19,COCCNc1ccc(-c2n[nH]c(=O)c3ccccc23)cc1[N+](=O)[O-],20.3%
20,CN(CCc1ccccc1)c1ccc([N+](=O)[O-])cn1,25.8%
21,CC1(c2cccc(Br)c2)NC(=O)N(CC(=O)NCCC2=CCCCC2)C1=O (centres undefined),1.79%

row,Compound,activity change
1,CCN1C(=O)N[C@@H](c2ccccc2)C(C(=O)OC)=C1C,15%
2,COc1cc(OC)cc(-c2nnc(N(C)C(=O)c3ccncc3)s2)c1,-18.8%
3,O=C(Cc1ccc(NC(=O)C2CCCN(C(=O)C3CCCCC3)C2)cc1)Nc1cccc(C(=O)N2CCCCC2)c1 (centres undefined),-3.57%
4,CCC(C)(C)c1ccc(OCC(=O)N(C)C)c(C(C)(C)CC)c1,-90.9% (active)
5,CCc1ccc(-c2nn(-c3ccccc3C)cc2C(=O)N2CCN(C3CCS(=O)(=O)C3)CC2)cc1 (centres undefined),16.7%
6,Cc1cccn2c(=O)c(/C=C(\C#N)C(N)=O)c(N3CCCCCC3)nc12,-18.7%
7,Clc1ncn(CCOc2ccccc2)c1Cl,-9.73%
8,COc1ccc(C(CNC(=O)COc2ccc([N+](=O)[O-])cc2)N2CCCCC2)cc1 (centres undefined),-22.1%
9,O=C1N[C@@H](c2ccccc2)COC(=O)[C@H](Cc2ccc(F)cc2)C/C=C\C[C@@H]1CC(=O)N(CCO)Cc1ccccc1,-68.1% (active)
10,CCOc1ccc(CCN2C(=O)C(=O)N([C@@H](CC(C)C)CN3CCC[C@H]3CN3C(=O)C(=O)NC[C@@H]3Cc3ccccc3)C[C@@H]2CC(C)C)cc1,-1.26%
11,CCOc1ccc(C(C)C)cc1S(=O)(=O)n1nc(C)cc1C,0%
12,Cc1nn(-c2ccc(F)cc2)c(Cl)c1/C=C(/CCC(=O)O)c1nc2ccccc2s1,19.2%
13,CSc1ccccc1NC(=O)COC(=O)CCCOc1ccc(C)cc1,13.8%
14,O=C(CCCN1C(=O)CCC1=O)Nc1ccc(Cl)c(C(F)(F)F)c1,3.74%
15,COc1ccc(/C=C/C(=O)c2cc(Br)ccc(=O)c2O)cc1,-2.15%
16,N#C/C(=C(\O)C(F)(F)F)c1nnc2n1CCCCC2,11.5%
17,CCC(O)C1CCN(Cc2cn(-c3ccc(OC)cc3)nc2-c2cccc(F)c2)CC1 (centres undefined),-60.7% (active)
18,O=C(NC1CCN(Cc2ccccc2)CC1)c1cc(Br)c(Br)[nH]1,-123% (active)
19,Cc1ccc(C2Nc3ccccc3C(=O)N2CCN2CCNC2=O)cc1 (centres undefined),10.9%
20,CCOC(=O)c1ccccc1OC(=O)Oc1ccccc1C(=O)OCC,-16.9%
21,COc1cccc(-n2cc(C(=O)O)c3ccccc3c2=O)c1,-59.6% (active)
